# PfHsp90 set2 = growth inhibition of PfHsp90-expressing yeast, primary screen, antimalarial PfHsp90 inhibitor project, S. cerevisiae, BacTiter-Glo luminescence, single point, set 2 | inhibition, % at 9.4 µM | hit rate 0.32% among 310,000 | BacTiter-Glo ATP, 48 h; yeast lacking PDR1 and PDR3 efflux regulators;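 active = every replicate shows inhibition above about 80%, whatever the replicate mean, limit read from the data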;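 note: 0% = DMSO neutral controls and 100% = 20 µM radicicol positive controls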
# tim10-1 inh = growth inhibitors of tim10-1 mutant yeast, primary screen, luminescence, uHTS | S. cerevisiae tim10-1 ts strain growth, BacTiter-Glo, 24 h | inhibition, % at 20 µM | hit rate 2.2% among 330,000 | AID 463190, 2010;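 active = inhibition of at least 40%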;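 note: mutant grown at 25 °C; 0% = DMSO wells with yeast and 100% = wells holding no yeast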
# NALP3 yeast inh = NALP3 inflammasome inhibitors in reconstituted yeast, primary screen, luminescence, uHTS | inhibition, % at 10 µM | Yeast reconstituted NLRP3/ASC/caspase-1, beta-gal luminescence, 24 h | hit rate 0.39% among 330,000;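 active = inhibition of 50% or more; inactive = inhibition below 50%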;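 note: plate controls were induced DMSO wells for no effect and uninduced yeast grown without galactose for full effect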
# TIM10 inh = growth inhibitors of isogenic TIM10 control yeast, primary screen, counter-screen for tim10-1 yeast inhibitor project, luminescence, uHTS | S. cerevisiae TIM10 strain growth, BacTiter-Glo luminescence, 24 h | inhibition, % at 10 µM | hit rate 1.4% among 330,000 | AID 463195, 2010;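 active = inhibition of 40% or more at the single tested concentration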;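 note: wild-type TIM10 isogenic control strain grown at permissive 25 °C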
# tim23-1 inh = growth inhibitors of tim23-1 mutant yeast, primary screen, luminescence, uHTS. S. cerevisiae tim23-1 growth, BacTiter-Glo luminescence, 24 h. inhibition, % at 20 µM. hit rate 1.3% among 330,000;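 active = growth inhibition of the mutant yeast at or above 50%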;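 note: temperature-sensitive mutant grown at 25 °C; plate controls were DMSO-treated mutant yeast for no effect and medium wells lacking yeast for full effect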
# NALP3 confirm = NALP3 inhibitors retested in yeast, confirmation, luminescence, single concentration; yeast expressing human NALP3; shares compounds with NALP3 yeast inh; AID 435006, 2010; hit rate 81% among 1,300; inhibition, % at 10 µM; in the data active = inhibition above about 48%
# Casp1 ASC ctr = CASP1-PYCARD signaling inhibition in yeast, confirmatory test, counterassay for NLRP3 inhibitor program, one-dose. shares compounds with NALP3 yeast inh. yeast expressing Caspase-1-ASC, luminescence counter screen. inhibition, % at 10 µM. hit rate 66% among 1,000
# NALP3 retest = NALP3 inhibitors in yeast, repeat test, confirmation, luminescence, single concentration, retest; shares compounds with NALP3 yeast inh; yeast expressing human NALP3, luminescence read-out; inhibition, % at 10 µM; hit rate 53% among 1,000
# The depositor's hits bear a star; ? = inconclusive; . = no result given. Shown are actives, neighbours in structure and some others; about 3.7% of the full set was active somewhere. Cut-off read from the data, not from the text of the source, unless noted: active = inhibition above about 50%; inactive = the rest.
SMILES,PfHsp90 set2,tim10-1 inh,NALP3 yeast inh,TIM10 inh,tim23-1 inh,NALP3 confirm,Casp1 ASC ctr,NALP3 retest
CCOc1ccc(C(=O)CCc2nc3ccccc3s2)cc1,14,-3,67*,21,25,67*,65*,60*
O=S(=O)(Nc1ccon1)c1ccc(F)c(F)c1,-9,7,17,-2,-3,.,.,.
O=C(Cc1c(F)cccc1Cl)OCC(=O)N1CCN(c2ccccc2)CC1,23,5,24,5,16,.,.,.
CCN(CC)c1ccc2c(Cl)cc(=O)oc2c1,.,-1,58*,25,10,53*,59*,44
CO/N=C/NC(=O)Cc1cn(-c2ncc(C(F)(F)F)cc2Cl)c2ccccc12,.,6,56*,3,27,64*,38,38
O=[N+]([O-])c1cc(CN2CCCC2)c2cccnc2c1O,-22,.,.,.,.,.,.,.
N#Cc1nc(COc2ccc(F)cc2)oc1N1CCCC1,-2,10,68*,-1,13,40,65*,54*
Cc1ccccc1-c1nc(CN2CCN(C(=O)c3ccco3)CC2)c(C)o1,-26,7,-5,9,18,.,.,.
O=C(NC1CCN(S(=O)(=O)c2ccccc2)CC1)c1ccc(F)cc1,8,-1,10,-8,-6,.,.,.
CO/N=C(\Cn1ncc(N2CCCC2)c(Br)c1=O)c1ccc(Cl)cc1,.,18,77*,0,37,69*,78*,57*
O=C1NCC2=C1C(c1ccc(Br)cc1)Nc1ccccc1N2 (stereo not given),13,-17,52*,31,32,63*,41,33
CC1=NN(C(=O)c2ccc(C)cc2)C(O)(C(F)(F)OC(F)(F)F)C1 (stereo not given),.,2,53*,-7,15,54*,48,35
O=C(CCCn1c(=O)[nH]c2ccccc2c1=O)NC1CCCCCC1,8,16,-3,9,14,.,.,.
CCOc1ccc(C(=O)Nc2ccccc2CC)cc1[N+](=O)[O-],-39,-41,53*,-55,-39,60*,53*,55*
Cc1cc(C)nc(SCc2cc(=O)c(OC(=O)c3ccc(Br)o3)co2)n1,22,6,21,40,38,.,.,.
CCc1cc2c3c(c1)/C(=C1/SC(N)=NC1=O)C(=O)N3C(C)(C)C=C2C,-1,13,22,17,21,.,.,.
Cc1ccc2sc(NC(=O)CSc3nc(C)cc(C)c3C#N)nc2c1,-12,4,51*,7,18,41,11,17
CC(=O)n1cc(CO)c2ccccc21,-25,-13,-2,-2,2,.,.,.
COCCCn1nnnc1SCC(=O)Nc1nc2ccccc2s1,2,-14,15,-4,-2,.,.,.
N#CC1(Nc2ccc(C(=O)O)cc2)CCCC1,-11,.,.,.,.,.,.,.
CCc1ccc(OCC2NCCc3cc(OC)c(OC)cc32)cc1 (stereo not given),12,33,10,25,30,.,.,.
Cc1cc(/C=C(\C#N)C(=O)NCc2ccco2)c(C)n1-c1cccnc1,20,4,20,4,17,.,.,.
COc1ccccc1-c1cc(C(=O)NC2CCCC2)no1,-7,-4,53*,19,35,50*,50*,49
Cc1cc(S(=O)(=O)N2CCCC2)ccc1OCC(=O)Nc1ccc(C(N)=O)cc1,-14,20,-1,4,4,.,.,.
Cc1ccc(C(=O)N[C@@H](Cc2ccccc2)C(=O)N2CCC3(CC2)NCCc2[nH]cnc23)cc1C,21,-3,10,-5,-7,.,.,.
SMILES,PfHsp90 set2,tim10-1 inh,NALP3 yeast inh,TIM10 inh,tim23-1 inh,NALP3 confirm,Casp1 ASC ctr,NALP3 retest
Cc1ccc(C)c(NC(=S)N2CCC(NC(=O)c3ccccc3)CC2)c1,-2,-18,12,-14,0,.,.,.
Cc1ccc(NC(=O)c2nc(S(=O)(=O)Cc3ccccc3)ncc2Cl)cc1,104*,-114,55*,-59,50,68*,50,53*
CCOC(=O)C1(CCc2ccccc2)CCN(Cc2ccc(O)cc2)CC1,-20,-1,5,0,11,.,.,.
O=C(NC1CCCCC1)c1noc2c1CCCCC2,.,14,51*,-2,25,67*,54*,50
COc1ccc(-n2nnnc2S(=O)(=O)CC(=O)N2CCCCC2)cc1,26,35,57*,23,28,62*,63*,39
COc1ccc(-c2cc(C(=O)O)c3c(C)nn(-c4ccccn4)c3n2)cc1,.,6,13,-6,9,.,.,.
CC(C)(c1cc(Br)c(O)c(Br)c1)c1cc(Br)c(O)c(Br)c1,?,-64,53*,22,4,49*,.,.
CCSc1nnc(NC(=O)c2ccccc2C)s1,23,12,57*,17,41,48,.,.
C[C@@]12CCC3[C@@](CCC4[C@@]3(C)CCC[C@@]4(C)C(=O)NCc3ccccc3)(CC1=O)C2 (stereo not given in full),-73,-17,52*,-25,25,54*,47,45
c1ccc(-c2ccc(-c3ccccn3)s2)nc1,0,6,52*,7,49,56*,50,24
Cc1ccc2sc(N(CCCN(C)C)C(=O)CCS(=O)(=O)c3ccccc3)nc2c1C,-17,31,53*,19,24,77*,66*,54*
Cc1sc2nc(C3CC3)nc(SCC(=O)NCc3ccco3)c2c1C,84*,12,51*,-44,19,26,.,.
CCOc1ccc(NC(=O)CC2C(=O)N(c3cccc(OC)c3)C(=O)N2C(C)C)cc1 (stereo not given),11,8,-15,4,-13,.,.,.
COc1ccccc1-c1sc2cc3c(cc2c1-c1ccc(OCCN2CCCCC2)cc1)OCO3,18,-2,64*,21,44,49*,46,43
O=C(CCS(=O)(=O)c1ccccc1)Nc1nc2c(s1)COc1ccccc1-2,7,37,18,4,42,.,.,.
CC(=O)N1N=C(c2ccc3ccccc3c2)OC1(C)C,-52,20,63*,4,34,34,.,.
COc1ccc(CCNC(=O)C(=O)NCC2CCCN2S(=O)(=O)c2ccc(OC)cc2)cc1 (stereo not given),.,19,2,10,24,.,.,.
COc1ccc(NC(=O)CN(C)C(=O)C2=COCCO2)cc1,-8,0,12,-4,7,.,.,.
CN(C)CCCNc1ncnc2c1cnn2Cc1ccccc1Cl,3,2,14,5,-3,.,.,.
CCc1cccc(CC)c1C(OC(C)=O)c1cccnc1 (stereo not given),10,19,5,17,22,.,.,.

# Source: PubChem BioAssay (several laboratories)
